# Source: PubChem
# Vif imaging: inhibitors of HIV Vif. 340,000 compounds, 0.35% hits. HEK293T cells, Vif self-association by quenched fluorescence, imaging, 24 h. inhibition, % at 7.49 µM. AID 602346; in the data active = inhibition above about 50%, passing the limit was not always enough; inconclusive = no clear call, values can overlap the other calls; inactive = below about 31%
# esBAF inh: SWI/SNF esBAF complex inhibition; reporter increase, % at 12.5 µM; mouse ES cells, Bmi1-luciferase knock-in reporter, 24 h; 100% = twice the neutral-well signal; 350,000 compounds, 2% hits; AID 602393; in the data active = activation above about 40%; inconclusive = no clear call, values can overlap the other calls;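 note: 0% = median of the plate's neutral control wells and 100% = double that signal; a rise in the Bmi1 reporter signal indicates esBAF inhibition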
# PfHsp90 yeast 2: inhibits growth of yeast expressing Plasmodium falciparum Hsp90. S. cerevisiae expressing PfHsp90, BacTiter-Glo ATP, 48 h; yeast lacking PDR1 and PDR3 efflux regulators. inhibition, % at 9.4 µM. 310,000 compounds, 0.32% hits. AID 504621;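 active = every replicate shows inhibition above about 80%, whatever the replicate mean, limit read from the data; inconclusive = mean inhibition reaches the set limit but some replicate falls short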;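 note: 0% = DMSO neutral controls and 100% = 20 µM radicicol positive controls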
# MITF act: increases MITF-driven TRPM1 promoter luciferase signal. SK-MEL-5 TRPM1-promoter luciferase, 24 h; % of positive control, neutral wells = 0. 300,000 compounds, 0.75% hits. activation, % at 12.5 µM;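 active = mean activation of at least 80% with every replicate also reaching 80%; inconclusive = mean reaches 80% but some replicate falls short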;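 note: 0% = neutral control wells and 100% = parthenolide positive control wells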
# Glyco luc inh: N-linked glycosylation inhibition; AID 588692; reporter increase, % at 12.5 µM; D54 ERlucT glycosylation luciferase reporter, 24 h; percent of 100 nM tunicamycin response; 360,000 compounds, 0.23% hits;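 active = mean luciferase reporter signal, scaled so untreated is 0 and the glycosylation-blocking control 100, at or above a set limit in every replicate; inconclusive = mean reaches the limit but not every replicate does; inactive = mean below the limit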;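 note: luciferase carries N-glycosylation sites so blocking glycosylation raises the light; 0% = median of neutral control wells and 100% = median of 100 nM tunicamycin wells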
# Wnt act: activators of Wnt/beta-catenin signaling. 300,000 compounds, 1.2% hits. Wnt/beta-catenin reporter cell assay, activator, plate reader. activation, % at 9.35 µM. AID 743398; in the data active = activation above about 30%, passing the limit was not always enough; inconclusive = no clear call, values can overlap the other calls;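 note: 0% = neutral control wells and 100% = positive control wells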
# * hit, by the source's call; ? = inconclusive; · = no result given; ! = a repeat was not active. The list is not random: actives were taken first. Their share in the collection is about 3%.
SMILES,Vif imaging,esBAF inh,PfHsp90 yeast 2,MITF act,Glyco luc inh,Wnt act
ClCCn1cnc2c(SCc3ccccc3Cl)ncnc21,3.0,32.9,·,74.7,-11.7,-12.4
O=C(Nc1ccccc1)Nc1cccc(Cl)c1Cl,-10.8,59.7*,30.5,8.8,-1.1,·
O=C(COc1ccc(S(=O)(=O)N2CCCCC2)cc1)N1CCOCC1,1.3,·,-5.9,0.6,1.0,-3.0
CS(=O)(=O)N1CCN(c2ccc(NC(=O)c3ccc(Br)o3)cc2)CC1,·,29.5,-18.6,?,-0.6,56.7*
CCOC(=O)c1sc(NC(=O)Nc2cccc(Cl)c2)cc1C,-22.2,·,-6.7,59.8,-9.8,35.4*
O=c1c2ccccc2oc2cc(Br)ccc12,6.5,70.5*,-15.3,21.7,0.2,-3.2
CC(C)C(=O)Nc1cccc(NC(=O)c2cc3ccccc3o2)c1,-5.0,72.1*,·,·,-0.2,26.8
COc1ccc(-c2noc(CCCCC(=O)N3CCN(c4cc(C)ccc4C)CC3)n2)cc1,·,-74.2,25.1,-50.2,-2.7,-3.3
Cn1cccc1C(=O)C(=O)Nc1cccc(Cl)c1Cl,-3.7,63.2*,·,57.7,-2.3,·
O=C(CSc1nnc(-c2cccs2)o1)c1cccs1,-2.5,104.0*,-18.3,?,-2.3,·
COc1cccc(N2CCN(C(=O)c3ccc4nc(N5CCC(C)CC5)sc4c3)CC2)c1,·,·,·,·,·,6.4
Cc1ccc(SCC(=O)N(Cc2nc(-c3ccccc3)no2)C(C)C)cc1,-3.1,·,·,-3.4,1.4,·
Nc1nc(-c2ccccc2)cs1,-0.6,?,-5.1,38.0,1.7,·
Oc1ccc(-c2c(-c3ccsc3)sc3ccccc23)cc1,9.9,-84.7,107.0*,-0.1,-1.9,-1.4
Nc1ccc(N=Nc2ccccc2O)c(N)c1,5.3,·,·,·,-5.8,48.8*
CCOC(=O)C1(Cc2cccc(Cl)c2)CCCN(C(=O)c2cc(C)on2)C1 (stereo unspecified),-10.1,52.9*,-13.6,23.2,-0.8,12.5
Cc1ccccc1C(=O)Nc1ccc(N2CCOCC2)nc1,52.8*,22.9,·,·,1.5,·
O=C(NNC(=S)Nc1ccc(Cl)cc1)c1ccccc1,-0.3,30.8,-13.7,32.0,-0.4,-0.4
O=C1OC(c2ccccc2)=N/C1=C\N1CCCCC1,-4.6,85.3*,-18.6,85.6*,-2.5,-1.1
CCN(CC)S(=O)(=O)c1ccc(Cl)c(C(=O)OCC(=O)c2c(N)n(C)c(=O)n(C)c2=O)c1,-9.7,·,-3.1,2.5,0.6,-2.2
c1ccc(Cn2nnc(-c3ccccc3)n2)cc1,6.8,44.2*,2.0,48.5,-2.6,21.7
c1cnc2c(c1)ccc1cccnc12,-7.7,-33.6,125.4*!,-61.5,-14.2,2.7
O=C(Nc1ccc2nc(-c3cccs3)[nH]c2c1)c1cccs1,-6.6,·,-4.5,70.2,-0.2,29.8
O=C(CC(=O)c1ccccc1)Nc1ccc(Cl)cc1,5.3,?,3.0,111.2*,0.1,14.1
CCCc1nc(NC(=O)c2ccccc2)nc(NC(=O)c2ccccc2)n1,-11.3,2.9,16.1,1.2,0.4,2.7
SMILES,Vif imaging,esBAF inh,PfHsp90 yeast 2,MITF act,Glyco luc inh,Wnt act
CC(=O)Nc1ccc(CNc2ncnc3ccc(-c4c(C)noc4C)cc23)cc1,-2.1,11.9,·,-12.5,50.0*,22.3
CC(=O)c1ccc2c(c1)OCCOCCOCCOCCO2,?,·,11.0,·,1.9,·
CN(C)CCCN(C(=O)c1ccc(Cl)s1)c1nc2cc3c(cc2s1)OCO3,4.0,-0.8,28.3,-81.6,-3.9,-0.5
CCOC(=O)COc1ccc(S(=O)(=O)Nc2ccc3c(c2)OCCO3)cc1,0.0,-4.1,7.1,-0.5,-3.5,·
Cc1cccc(/C=C(\C(=O)C(=O)O)c2ccc3ccccc3n2)c1,39.6,49.9*,-44.0,6.3,0.1,14.8
COC(=O)c1sc(NC(=O)Cc2cccs2)nc1C,11.9,41.7*,15.9,37.9,6.2,·
O=C(NCc1ccc(N2CCCC2=O)cc1)c1ccc(F)cc1,-0.2,6.2,5.6,-7.8,-0.2,-2.4
CO[C@H]1CN(C)C(=O)c2cc(NC(=O)Nc3ccccc3)ccc2OC[C@@H](C)NC[C@H]1C,·,1.1,·,·,·,·
